This note sets out measurements from PubChem BioAssay AID652245 (The Scripps Research Institute Molecular Screening Center, 2013).

About 920 (58%) of roughly 1,600 compounds were called active. The set was probably picked from earlier hits. These entries were drawn from the full list. Unmarked numbers belong to inactive results.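 Rule for the calls: active = inhibition above the primary screen's cutoff, the mean inhibition of all screened compounds plus 3 SD (cut at about 13% in these data); inactive = the rest.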

Chain of Galanin receptor type 3 (Homo sapiens) (O60755 1-299 limits assumed): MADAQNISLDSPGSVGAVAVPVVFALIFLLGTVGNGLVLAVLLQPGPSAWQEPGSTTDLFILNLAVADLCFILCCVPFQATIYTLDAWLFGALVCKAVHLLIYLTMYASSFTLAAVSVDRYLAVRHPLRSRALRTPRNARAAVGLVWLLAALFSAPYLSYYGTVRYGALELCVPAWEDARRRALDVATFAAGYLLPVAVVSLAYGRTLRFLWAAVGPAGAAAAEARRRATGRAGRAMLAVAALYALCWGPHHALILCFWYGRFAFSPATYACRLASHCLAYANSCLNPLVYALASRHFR

This experiment concerns the target Galanin receptor type 3 (Homo sapiens) (UniProt O60755). Nature of the experiment: GalR3 antagonist hit confirmation, cell-based, fluorescence, triplicate (AID 652245).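 Note: 0% = forskolin plus galanin and 100% = forskolin alone with DMSO.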 To be noted: HEK293 GalR3 CNG cAMP biosensor, membrane potential fluorescence; at 3 µM; active compounds read high.
Usually inhibition stands for the relative decrease from the control value, in per cent. For `CCCCCCCCCCCCn1ccc(=N)cc1`, the inhibition was 92.6% (active).
The same measure for `COc1ccc(-n2c(-c3ccccc3)nc3ccccc3c2=O)cc1`: 7.55%; for `COC(=O)C1=C(c2cc3ccccc3s2)C[C@@H]2CC[C@H]1N2C(=O)NCc1cccc2ccccc12`: -2.45%.
